Data as given in PubChem BioAssay AID1159580 (chemical genetic matrix, 2015).
Among all 5,500 compounds or so, about 2,000 (36%) were called active. Roughly 18% stayed inconclusive and do not appear here. Rule as the data show it: active = normalized growth mostly below about 0.91 (no sharp cut-off); inconclusive = no clear call, values can overlap the other calls; inactive = mostly above about 0.92. The list shows a part of the results.

Assay: chemical genetic growth profiling, strain panel (AID 1159580);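 also: tested at 20 µM; growth read once vehicle control cultures reached saturation at 30 °C; 1 = growth at the plate median or of vehicle wells; lower values mean less growth of the strain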
Details: growth OD

Measured: normalized growth

O=C(O)CSCCOc1ccccc1
inactive: S. cerevisiae deletion strains, locus YAL013W, strain DEP1, active compounds read low 1.01 | S. cerevisiae deletion strains, locus YBR229C, strain ROT2, active compounds read low 1.01 | S. cerevisiae deletion strains, locus YCL061C, strain MRC1, active compounds read low 1 | S. cerevisiae deletion strains, locus YDL101C, strain DUN1, active compounds read low 0.997 | S. cerevisiae deletion strains, locus YDL134C, strain PPH21, active compounds read low 1.03 | S. cerevisiae deletion strains, locus YDR150W, strain NUM1, active compounds read low 0.932 | S. cerevisiae deletion strains, locus YEL061C, strain CIN8, active compounds read low 1.01 | S. cerevisiae deletion strains, locus YGR078C, strain PAC10, active compounds read low 1 | S. cerevisiae deletion strains, locus YHR030C, strain SLT2, active compounds read low 1.07 | S. cerevisiae deletion strains, locus YHR087W, strain rtc3, active compounds read low 0.998 | S. cerevisiae deletion strains, locus YJR043C, strain POL32, active compounds read low 1.01 | S. cerevisiae deletion strains, locus YJR075W, strain HOC1, active compounds read low 1.02 | S. cerevisiae deletion strains, locus YKL190W, strain CNB1, active compounds read low 1.01 | S. cerevisiae deletion strains, locus YLR039C, strain RIC1, active compounds read low 1.04 | S. cerevisiae deletion strains, locus YLR058C, strain SHM2 (second series), active compounds read low 1.01 | S. cerevisiae deletion strains, locus YLR085C, strain ARP6, active compounds read low 0.997 | S. cerevisiae deletion strains, locus YLR262C, strain YPT6, active compounds read low 1.05 | S. cerevisiae deletion strains, locus YML094W, strain GIM5, active compounds read low 1.01 | S. cerevisiae deletion strains, locus YMR219W, strain ESC1, active compounds read low 1 | S. cerevisiae deletion strains, locus YMR263W, strain SAP30, active compounds read low 1.01 | S. cerevisiae deletion strains, locus YMR307W, strain GAS1, active compounds read low 1.05 | S. cerevisiae deletion strains, locus YNL153C, strain GIM3, active compounds read low 1 | S. cerevisiae deletion strains, locus YNL298W, strain CLA4 (second series), active compounds read low 1.02 | S. cerevisiae deletion strains, locus YNL322C, strain KRE1, active compounds read low 0.997 | S. cerevisiae deletion strains, locus YNR030W, strain Alg12, active compounds read low 1.02 | S. cerevisiae deletion strains, locus YPL055C, strain LGE1, active compounds read low 1.09 | S. cerevisiae deletion strains, locus YPL241C, strain CIN2, active compounds read low 0.994 | S. cerevisiae deletion strains, locus YPR135W, strain CTF4, active compounds read low 1.17 | S. cerevisiae strains, strain wild type, active compounds read low 1.02
